Results on 31 compounds are retold here after PubChem BioAssay (NCI).

Assay in all cases: NCI-60 one-dose screen, 48 h (100 = growth as untreated, 0 = no growth, -100 = all killed)
Common to all, as to details: 10 µM unless noted

For assay [1], the system named is T-47D breast.
Assay [2] has as its system BT-549 breast.
Assay [3] has as its system MDA-MB-435 melanoma.
In assay [4] the test system is SW-620 colon.
Assay [5] has as its system MCF7 breast.
Assay [6] deals with HCT-116 colon.
For assay [7], the system named is HCC-2998 colon.
Assay [8] concerns KM12 colon.

About 83,000 compounds went through this panel and 20% of them were active in at least one assay; those are over-represented in the sample as a whole.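 Plates (96-well) were seeded with cells, treated with compound at one concentration, and incubated for 48 hours before percent growth was determined.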 Unmarked numbers belong to inactive results. Active and inactive are the calls of the source. The calls were made as follows: active = growth percent below 10; inactive = the rest.

For the compound `COc1ccc(/C=C(/C#N)n2nnc3cccc(F)c32)cc1`, the growth in assay [1] is 9.54% (active); in assay [2], 20.3%; in assay [3], -56.4% (active); in assay [4], 11.9%; in assay [5], 17.1%; in assay [6], 10.1%. Moreover, the figures for the growth in assay [7] and in assay [8] were 36% and 5.54% (active), respectively.
For `CCOc1c(B(O)O)cccc1-c1nc2ccc3[nH]ncc3c2c2c1CCCC2`, the growth was 75.5% in assay [1]; 25.1% in assay [2]; 90.1% in assay [3]; 38.3% in assay [4]; 59.4% in assay [5]; 34.8% in assay [6]. The growth in assay [7] is 51%; in assay [8] it was 32.2%.
`COc1cc(OCc2cccc(-c3ccc(C(O)c4nccs4)cc3)c2C)cc(OC)c1CNCCNC(C)=O` (stereo not drawn): the growth in assay [1] was 90.8%; in assay [2], 102%; in assay [3] it was 98.5%; in assay [4] it was 97.8%; in assay [5], 89.9%; in assay [6] it was 94%. Besides, the growth was 124% in assay [7] and 101% in assay [8].
As to `Cc1c(C(=O)NCCN2CCOCC2)cn2ncnc(Oc3ccc(NC(=O)Nc4ccc(Cl)c(C(F)(F)F)c4)cc3)c12`, the growth in assay [1] is 15%; in assay [2] it was 45.6%; in assay [3], 18%; in assay [4], 0.917% (active); in assay [5] it was 7.07% (active); in assay [6], 8.49% (active). The figures for the growth in assay [7] and in assay [8] were 51.1% and 19.6%, respectively.
For `CCN(CC)S(=O)(=O)c1ccc(NC(=O)CSc2nnc(C)n2-c2ccccc2)cc1`, the growth in assay [1] was 106%; in assay [2] it was 117%; in assay [3] it was 99.2%; in assay [4], 105%; in assay [5], 113%; in assay [6] it was 102%. Moreover, the figures for the growth in assay [7] and in assay [8] were 109% and 104%, respectively.
As for `CN1CCN(CC(=O)N2c3cccc4cccc(c34)N(C(=O)CN3CCN(C)CC3)C2c2cn(-c3ccccc3)nc2-c2cccc([N+](=O)[O-])c2)CC1`, the growth in assay [1] is -75.8% (active); in assay [2], 71.2%; in assay [3], -42.6% (active); in assay [4], -26.4% (active); in assay [5] it was -71.1% (active); in assay [6] it was -58.2% (active). Besides, the growth in assay [7] is -52.9% (active); in assay [8], 26%.
Consider `Cc1nc2cnc(N)c(C#Cc3cncc(C(=O)Nc4ccc(CN5CCN(C)CC5)c(C(F)(F)F)c4)c3)c2nc1C`, for which the growth in assay [1] was 45.2%; in assay [2], 35.6%; in assay [3], 0.973% (active); in assay [4], -20.9% (active); in assay [5], 1.7% (active); in assay [6] it was 0.345% (active). In addition, the figures for the growth in assay [7] and in assay [8] were 11.5% and -17.4% (active), respectively.
For the compound `COc1ccc(-c2nc3sc(-c4ccc(Cl)cc4)cn3n2)cc1`, the growth in assay [1] was 54.9%; in assay [2], 97.6%; in assay [3] it was 75%; in assay [4], 59.6%; in assay [5] it was 48.9%; in assay [6], -16.3% (active). Besides, the growth in assay [7] was 78.6%; in assay [8], 54.7%.
On to `CC(C)n1cnc2c(Nc3cccc(Cl)c3)nc(N[C@H]3CCCC[C@@H]3N)nc21`, for which the growth is 64.8% in assay [1]; 63% in assay [2]; 47.5% in assay [3]; 55.5% in assay [4]; 40.9% in assay [5]; 28.1% in assay [6]. Also, the values for the growth in assay [7] and in assay [8] were 23.4% and 13.5%, respectively.
As for `COc1ccc(-c2cc(-c3cc(OC)c(OC)c(OC)c3)nc(N3CCOCC3)c2C#N)cc1`, the growth in assay [1] was 46.7%; in assay [2], 128%; in assay [3], 74.5%; in assay [4], 67.3%; in assay [5], 74.4%; in assay [6], 72.1%. Moreover, the growth in assay [7] was 35%; in assay [8], 71.9%.
On to `C[C@]12CC[C@@H]3c4cc(OC(F)F)c(OS(N)(=O)=O)cc4CC[C@H]3[C@@H]1CC[C@@H]2O`, for which the growth is 43.7% in assay [1]; 41.8% in assay [2]; -70.8% (active) in assay [3]; 28.1% in assay [4]; 22.1% in assay [5]; 21.3% in assay [6]. Further, the growth in assay [7] was 16.2%; in assay [8] it was 12.2%.
Consider `CC1CN(C2CCCCC2)C(=S)N(c2ccccc2)C1=O` (stereo not drawn), for which the growth in assay [1] was 103%; in assay [2] it was 108%; in assay [3], 105%; in assay [4], 103%; in assay [5], 96.1%; in assay [6], 101%. Besides, the growth in assay [7] is 100%; in assay [8], 97.3%.
With `COc1ccc(CNC(=O)C(=O)[C@H](Cc2ccccc2)NC(=O)c2[nH]c3ccccc3c(=O)c2C)cc1`, the growth in assay [1] is 101%; in assay [2], 115%; in assay [3] it was 100%; in assay [4] it was 97.3%; in assay [5], 94.3%; in assay [6] it was 101%. In addition, the growth in assay [7] was 110%; in assay [8], 101%.
As to `C=C1CC[C@H](C(C)C)[C@@H]2[C@H]1[C@H]1CC(=C)[C@@H](O)CC[C@@](C)(O)[C@@H]2O1`, the growth in assay [1] is 97.1%; in assay [2] it was 99.2%; in assay [3], 96.8%; in assay [4], 96.7%; in assay [5], 97%; in assay [6], 86.2%. Further, the results for the growth in assay [7] and in assay [8] were 77.9% and 96.3%, respectively.
With `COc1ccc(-c2csc(NC(=O)N3CCN(c4cc5c(cc4F)c(=O)c(C(=O)O)cn5C4CC4)CC3)n2)cc1`, the growth in assay [1] was 5.11% (active); in assay [2] it was -13.5% (active); in assay [3], 3.67% (active); in assay [4], 15.7%; in assay [5], 3.38% (active); in assay [6] it was 5.37% (active). In addition, the growth in assay [7] is 31%; in assay [8], 3.67% (active).
For the compound `CNCCCC12CCC(c3ccccc31)c1ccccc12`, the growth in assay [1] is 89%; in assay [2], 78.3%; in assay [3] it was 78.9%; in assay [4], 98.2%; in assay [5], 87.3%; in assay [6], 69.1%. For the same compound, the growth in assay [7] was 50.5%; in assay [8] it was 94.1%.
On to `CN(C)c1ccc2nc3ccc(=[N+](C)C)c([N+](=O)[O-])c-3sc2c1`, for which the growth in assay [1] is 10.3%; in assay [2], 40.5%; in assay [3], 41.9%; in assay [4], 24.4%; in assay [5], 7.94% (active); in assay [6] it was 20.7%. Besides, the growth in assay [7] is 42.7%; in assay [8], 34.6%.
In the case of `COc1ccc(-c2cnc3ccccc3n2)cc1`, the growth was 96.7% in assay [1]; 95.1% in assay [2]; 94.4% in assay [3]; 96.6% in assay [4]; 105% in assay [5]; 99.2% in assay [6]. In addition, the growth in assay [7] was 95.4%; in assay [8], 92.7%.
Turning to `COc1ccc(/C=N/Nc2cc(=O)[nH]c3ccc(C)cc23)cc1`, the growth in assay [1] is 70.7%; in assay [2] it was 88.3%; in assay [3], 102%; in assay [4], 96.8%; in assay [5] it was 78.1%; in assay [6] it was 83.1%. In addition, the growth is 99.2% in assay [7] and 105% in assay [8].
For `C#C[C@]1(O)CC[C@H]2[C@@H]3CC=C4c5sc(Nc6cc(F)ccc6F)nc5CC[C@]4(C)[C@H]3CC[C@@]21C`, the growth in assay [1] was -16.6% (active); in assay [2], 12.3%; in assay [3] it was -28.2% (active); in assay [4], -61.1% (active); in assay [5], -23.8% (active); in assay [6] it was -44.2% (active). Moreover, the growth in assay [7] was -78.8% (active); in assay [8], -41.2% (active).
For the compound `Cc1oc2nc[nH]c(=O)c2c1C(=O)/C=C/c1ccc(Br)cc1`, the growth in assay [1] is 4.69% (active); in assay [2], 2.55% (active); in assay [3], 19.8%; in assay [4] it was 3.84% (active); in assay [5] it was 9.43% (active); in assay [6], -11.6% (active). In addition, the growth was -33.9% (active) in assay [7] and -5.18% (active) in assay [8].
As to `CN1CCN(c2ccc(-c3cc4c(Nc5ccc(F)c(Cl)c5)ncnn4c3)cc2)CC1`, the growth is 63.4% in assay [1]; 98.5% in assay [2]; 76.4% in assay [3]; 25.2% in assay [4]; 45.3% in assay [5]; 15.7% in assay [6]. Moreover, the results for the growth in assay [7] and in assay [8] were 53.8% and 13.8%, respectively.
As for `O=C(COc1ccc(/C=C2\Cc3ccc(Cl)cc3C2=O)cc1)Nc1nc2ccccc2s1`, the growth in assay [1] was 101%; in assay [2] it was 124%; in assay [3] it was 113%; in assay [4], 112%; in assay [5], 103%; in assay [6], 102%. Further, the growth in assay [7] was 115%; in assay [8], 117%.
As to `O=C(CSc1nccc(Nc2ccc(S(=O)(=O)Nc3nccs3)cc2)n1)c1ccc(C(F)(F)F)cc1`, the growth was 82.1% in assay [1]; 88.2% in assay [2]; 99% in assay [3]; 102% in assay [4]; 94.2% in assay [5]; 86.7% in assay [6]. The growth in assay [7] was 112%; in assay [8], 106%.
On to `CCOC(=O)c1c(C)nc2c(c1N)CC(=O)N2Cc1ccc(F)cc1`, for which the growth in assay [1] is 73.2%; in assay [2], 72.5%; in assay [3] it was 99.8%; in assay [4], 92.2%; in assay [5], 96.1%; in assay [6] it was 87.6%. For the same compound, the figures for the growth in assay [7] and in assay [8] were 103% and 97.7%, respectively.
Take `CN(C)CCN1CCN(c2ncccc2C2Nc3ccccc3-n3cccc32)CC1` (stereo not drawn): the growth was 90.1% in assay [1]; 92.3% in assay [2]; 101% in assay [3]; 97.8% in assay [4]; 101% in assay [5]; 105% in assay [6]. Moreover, the growth is 114% in assay [7] and 105% in assay [8].
Turning to `Oc1ccc(-c2nc3ccc4[nH]ncc4c3c3c2CCCC3)c2cccnc12`, the growth in assay [1] was 15.1%; in assay [2], -12.9% (active); in assay [3], -7.42% (active); in assay [4], 7.64% (active); in assay [5], 2.05% (active); in assay [6], 2.74% (active). Further, the figures for the growth in assay [7] and in assay [8] were 5.08% (active) and 2.51% (active), respectively.
As for `CCCCn1c(=O)c(-c2cc(-c3ccc(Cl)cc3)nc(-c3ccc(Cl)cc3)c2)cc2cc(C)ccc21`, the growth in assay [1] is 95.8%; in assay [2] it was 103%; in assay [3] it was 104%; in assay [4], 99.6%; in assay [5] it was 97.6%; in assay [6] it was 99.8%. In addition, the growth in assay [7] is 105%; in assay [8] it was 102%.
`CCOC(=O)CCN(C(=O)Nc1ccccc1)C1CCCCC1`: the growth in assay [1] is 104%; in assay [2], 118%; in assay [3], 106%; in assay [4] it was 102%; in assay [5], 98.4%; in assay [6], 102%. Moreover, the growth in assay [7] is 74.8%; in assay [8], 108%.
Regarding `O=C(CS(=O)c1oc(-c2cccs2)nc1S(=O)(=O)c1ccc(Br)cc1)c1ccccc1` (stereo not drawn), the growth is 82% in assay [1]; 97% in assay [2]; 95% in assay [3]; 97.7% in assay [4]; 96.9% in assay [5]; 86.2% in assay [6]. Further, the growth in assay [7] was 98.6%; in assay [8], 102%.
Take `CCN(CC)Cc1cc(Nc2c3ccc(Cl)cc3nc3ccc(OC)cc23)ccc1O`: the growth in assay [1] was 67.5%; in assay [2] it was 81.4%; in assay [3], 60.2%; in assay [4], 31.7%; in assay [5], 17.4%; in assay [6] it was 12.8%. Moreover, the growth is 43.6% in assay [7] and 40.6% in assay [8].
